{
  "source": "PubChem BioAssay",
  "key": {"[1]": {"experiment": "parental HEK293 membrane potential modulation, confirmation, counter-screen for TRPC6 modulator project, cell-based (AID 488924;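 active = membrane potential signal moves up or down beyond 5 SD from buffer-only wells, on both duplicate plates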)", "settings": "parental HEK293, membrane potential dye fluorescence; at 10 µM"}, "[2]": {"experiment": "modulation of acetylcholine-evoked membrane potential, parental HEK293, confirmation, counter-screen for TRPC6 modulator project, cell-based, second counter-screen, membrane potential dye (AID 488926;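 active = membrane potential signal drops by more than 5 SD from the mean control signal, in both duplicate plates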)", "settings": "parental HEK293, membrane potential dye fluorescence, at 10 µM, after compound, maximal acetylcholine stimulation; stronger effect = higher value"}, "[3]": {"test_system": "Transient receptor potential cation channel subfamily C member 4 (mouse)", "experiment": "TRPC4 modulation by TRPC6 hit compounds, confirmation, selectivity assay for TRPC6 modulator project, cell-based, HEK293 TRPC4/mu-opioid, membrane potential dye, mouse (AID 488927;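 active = membrane potential signal moved up or down beyond 5 SD of buffer control wells, in both duplicate plates, actives on both sides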)", "settings": "membrane potential fluorescence, at 10 µM"}, "[4]": {"test_system": "TRPC4 (transient receptor potential cation channel C4), mouse", "experiment": "TRPC4 inhibition by TRPC6 hit compounds, confirmation, selectivity assay for TRPC6 modulator project, cell-based, second screen, HEK293 TRPC4/mu-opioid, membrane potential dye (AID 488928);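 note: TRPC4 counter screen for TRPC6 hits run under conditions tuned for TRPC6 not TRPC4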", "settings": "membrane potential dye fluorescence, at 10 µM, stimulated with maximal-effect DAMGO; stronger effect = higher value"}, "[5]": {"biological_target": "Short transient receptor potential channel 6 (Mus musculus) (UniProt Q61143)", "sequence (Q61143 whole entry, looked up)": "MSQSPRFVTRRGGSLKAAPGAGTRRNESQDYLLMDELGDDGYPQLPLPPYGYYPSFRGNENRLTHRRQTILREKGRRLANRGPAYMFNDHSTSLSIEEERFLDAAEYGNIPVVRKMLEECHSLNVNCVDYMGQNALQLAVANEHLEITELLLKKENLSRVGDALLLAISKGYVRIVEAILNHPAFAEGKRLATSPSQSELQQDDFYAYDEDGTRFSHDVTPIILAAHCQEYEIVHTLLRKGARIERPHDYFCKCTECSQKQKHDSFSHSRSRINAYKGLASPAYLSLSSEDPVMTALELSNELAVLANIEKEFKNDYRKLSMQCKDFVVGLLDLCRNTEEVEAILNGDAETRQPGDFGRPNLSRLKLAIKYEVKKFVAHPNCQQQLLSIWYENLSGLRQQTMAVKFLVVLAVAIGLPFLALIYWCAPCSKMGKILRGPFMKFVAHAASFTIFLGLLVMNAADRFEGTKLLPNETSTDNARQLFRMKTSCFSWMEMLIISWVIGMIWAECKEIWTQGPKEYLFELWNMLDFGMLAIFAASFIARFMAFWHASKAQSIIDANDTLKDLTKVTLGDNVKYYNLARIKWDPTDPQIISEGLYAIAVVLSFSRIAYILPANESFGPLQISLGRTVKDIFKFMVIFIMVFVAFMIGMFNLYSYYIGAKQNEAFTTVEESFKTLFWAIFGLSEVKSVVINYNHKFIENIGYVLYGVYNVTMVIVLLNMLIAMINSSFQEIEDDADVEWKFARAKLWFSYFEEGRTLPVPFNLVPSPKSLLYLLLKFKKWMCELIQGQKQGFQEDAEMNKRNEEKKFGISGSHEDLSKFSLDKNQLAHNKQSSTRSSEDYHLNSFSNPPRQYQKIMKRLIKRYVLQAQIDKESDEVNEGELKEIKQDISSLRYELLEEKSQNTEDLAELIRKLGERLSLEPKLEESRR", "experiment": "mouse TRPC6 channel inhibitors, confirmation, HEK293 cells, membrane potential dye, duplicate (AID 488960;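 active = fluorescence ratio falls more than 5 SD below the full-stimulation control mean, in both duplicate runs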;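 for inhibition: integrated fluorescence ratio of peak minus minimum over baseline after agonist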)", "settings": "ACh-evoked depolarization, at 10 µM; stronger effect = higher value"}, "[6]": {"biological_target": "Short transient receptor potential channel 6 (Mus musculus) (UniProt Q61143)", "experiment": "mouse TRPC6 channel activators, confirmation, HEK293 cells, membrane potential dye, duplicate (AID 488961;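 active = ratio signal rise beyond 5 SD above unstimulated control wells' mean, seen in both duplicate runs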;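 for activation: plate controls were buffer EC0 wells for no effect and acetylcholine ECmax response for full effect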)", "settings": "HEK293-TRPC6 membrane potential dye fluorescence, FDSS, at 10 µM; stronger effect = higher value"}},
  "note": "Some of the results follow. Unmarked numbers belong to inactive results. Active and inactive are the calls of the source.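 Rule for the calls, unless noted: active = drop in membrane potential signal beyond 5 SD of the control wells in both duplicate plates; inactive = the rest.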",
  "data": [
    {"smiles": "COc1ccccc1C(CNC(=O)c1cccc(NS(=O)(=O)c2ccc(Br)cc2)c1)N(C)C", "note": "(stereo not given)", "values": [
      {"measurement": "outcome", "setting": "[1]", "value": "inactive"},
      {"measurement": "outcome", "setting": "[2]", "value": "inactive"},
      {"measurement": "outcome", "setting": "[3]", "value": "inactive"},
      {"measurement": "inhibition", "setting": "[4]", "value": "32.5% (active)"},
      {"measurement": "inhibition", "setting": "[5]", "value": "44% (active)"},
      {"measurement": "outcome", "setting": "[6]", "value": "inactive"}
    ]},
    {"smiles": "CN(C)c1ccc(/C=C2\\NC(=S)N(Cc3ccccc3)C2=O)cc1", "values": [
      {"measurement": "membrane potential signal change", "setting": "[1]", "value": "267% (active)"},
      {"measurement": "outcome", "setting": "[2]", "value": "inactive"},
      {"measurement": "percent change from control (negative = decrease, positive = increase)", "setting": "[3]", "value": "126% (active)"},
      {"measurement": "outcome", "setting": "[4]", "value": "inactive"},
      {"measurement": "outcome", "setting": "[5]", "value": "inactive"},
      {"measurement": "outcome", "setting": "[6]", "value": "inactive"}
    ]},
    {"smiles": "O=C(C[n+]1ccc2c(c1)nnn2-c1ccccc1)c1ccc(Cl)cc1", "values": [
      {"measurement": "membrane potential signal change", "setting": "[1]", "value": "-110% (active)"},
      {"measurement": "outcome", "setting": "[2]", "value": "inactive"},
      {"measurement": "percent change from control (negative = decrease, positive = increase)", "setting": "[3]", "value": "-37.5% (active)"},
      {"measurement": "inhibition", "setting": "[4]", "value": "62% (active)"},
      {"measurement": "inhibition", "setting": "[5]", "value": "56% (active)"},
      {"measurement": "outcome", "setting": "[6]", "value": "inactive"}
    ]},
    {"smiles": "CCC(C)NCCOCCOc1ccc(Br)cc1C", "note": "(stereo not given)", "values": [
      {"measurement": "membrane potential signal change", "setting": "[1]", "value": "94% (active)"},
      {"measurement": "outcome", "setting": "[2]", "value": "inactive"},
      {"measurement": "percent change from control (negative = decrease, positive = increase)", "setting": "[3]", "value": "21% (active)"},
      {"measurement": "outcome", "setting": "[4]", "value": "inactive"},
      {"measurement": "outcome", "setting": "[5]", "value": "inactive"}
    ]},
    {"smiles": "CCN1CCN(c2nc(Nc3cc(OC)ccc3OC)nc(Nc3cc(OC)ccc3OC)n2)CC1", "values": [
      {"measurement": "outcome", "setting": "[1]", "value": "inactive"},
      {"measurement": "outcome", "setting": "[2]", "value": "inactive"},
      {"measurement": "outcome", "setting": "[3]", "value": "inactive"},
      {"measurement": "inhibition", "setting": "[4]", "value": "55.5% (active)"},
      {"measurement": "outcome", "setting": "[5]", "value": "inactive"},
      {"measurement": "outcome", "setting": "[6]", "value": "inactive"}
    ]},
    {"smiles": "CC(=O)Nc1ccc(NC(=O)CN2CCCC(C)C2)c(Cl)c1", "note": "(stereo not given)", "values": [
      {"measurement": "outcome", "setting": "[1]", "value": "inactive"},
      {"measurement": "outcome", "setting": "[2]", "value": "inactive"},
      {"measurement": "outcome", "setting": "[3]", "value": "inactive"},
      {"measurement": "outcome", "setting": "[4]", "value": "inactive"},
      {"measurement": "inhibition", "setting": "[5]", "value": "66% (active)"}
    ]},
    {"smiles": "Cc1nc(N=C(N)N)nc2c(C)cccc12", "values": [
      {"measurement": "membrane potential signal change", "setting": "[1]", "value": "-235% (active)"},
      {"measurement": "inhibition", "setting": "[2]", "value": "76.5% (active)"},
      {"measurement": "percent change from control (negative = decrease, positive = increase)", "setting": "[3]", "value": "-42.5% (active)"},
      {"measurement": "inhibition", "setting": "[4]", "value": "60% (active)"},
      {"measurement": "inhibition", "setting": "[5]", "value": "67.5% (active)"},
      {"measurement": "outcome", "setting": "[6]", "value": "inactive"}
    ]},
    {"smiles": "COc1cc(CNCCN(C)C)ccc1OCc1c(F)cccc1Cl", "values": [
      {"measurement": "membrane potential signal change", "setting": "[1]", "value": "142% (active)"},
      {"measurement": "outcome", "setting": "[2]", "value": "inactive"},
      {"measurement": "percent change from control (negative = decrease, positive = increase)", "setting": "[3]", "value": "15.5% (active)"},
      {"measurement": "inhibition", "setting": "[4]", "value": "49% (active)"},
      {"measurement": "outcome", "setting": "[5]", "value": "inactive"},
      {"measurement": "activation", "setting": "[6]", "value": "56% (active)"}
    ]},
    {"smiles": "Cc1ccccc1NC(=O)CNc1ccccc1N1CCCCC1", "values": [
      {"measurement": "outcome", "setting": "[1]", "value": "inactive"},
      {"measurement": "outcome", "setting": "[2]", "value": "inactive"},
      {"measurement": "outcome", "setting": "[3]", "value": "inactive"},
      {"measurement": "inhibition", "setting": "[4]", "value": "52.5% (active)"},
      {"measurement": "outcome", "setting": "[5]", "value": "inactive"},
      {"measurement": "outcome", "setting": "[6]", "value": "inactive"}
    ]},
    {"smiles": "CCOC(=O)C1=NN(c2ccc(Cl)cc2)/C(=C/C2=NCCc3cc(OC)c(OC)cc32)S1", "values": [
      {"measurement": "outcome", "setting": "[1]", "value": "inactive"},
      {"measurement": "outcome", "setting": "[2]", "value": "inactive"},
      {"measurement": "percent change from control (negative = decrease, positive = increase)", "setting": "[3]", "value": "-15.5% (active)"},
      {"measurement": "outcome", "setting": "[4]", "value": "inactive"},
      {"measurement": "outcome", "setting": "[5]", "value": "inactive"},
      {"measurement": "outcome", "setting": "[6]", "value": "inactive"}
    ]},
    {"smiles": "CC(C)(C)Nc1nc(-c2ccccn2)nc2ccccc12", "values": [
      {"measurement": "membrane potential signal change", "setting": "[1]", "value": "-424% (active)"},
      {"measurement": "inhibition", "setting": "[2]", "value": "77% (active)"},
      {"measurement": "percent change from control (negative = decrease, positive = increase)", "setting": "[3]", "value": "-58% (active)"},
      {"measurement": "inhibition", "setting": "[4]", "value": "74% (active)"},
      {"measurement": "inhibition", "setting": "[5]", "value": "56.5% (active)"},
      {"measurement": "outcome", "setting": "[6]", "value": "inactive"}
    ]},
    {"smiles": "COC(=O)c1c(NC(=O)c2ccc(S(=O)(=O)N3CCOCC3)cc2)sc2c1CCN(C(C)C)C2", "values": [
      {"measurement": "membrane potential signal change", "setting": "[1]", "value": "-96% (active)"},
      {"measurement": "outcome", "setting": "[2]", "value": "inactive"},
      {"measurement": "percent change from control (negative = decrease, positive = increase)", "setting": "[3]", "value": "-33% (active)"},
      {"measurement": "inhibition", "setting": "[4]", "value": "37.5% (active)"},
      {"measurement": "outcome", "setting": "[5]", "value": "inactive"},
      {"measurement": "outcome", "setting": "[6]", "value": "inactive"}
    ]}
  ]
}
